Shown are actives, neighbours in structure and some others; about 7.9% of the full set was active somewhere.
HCMV inh = qHTS Assay for inhibitors of the human cytomegalovirus (HCMV); 4.5% of 410,000 active; AID 1259415, 2018; activity change, negative = inhibition, % at 57.5 µM; HFF cells, HCMV-luciferase reporter, 72 h; stronger effect = lower value; in the data active means activity change below about -60%; inconclusive means no clear call, values can overlap the other calls; inactive means above about -39%
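Inhibition of viral replication was scored as loss of reporter luminescence in HFFs infected with HCMV-luciferase (MOI 1 PFU/cell) for 72 h; compounds tested at 2 doses, normalized to buffer and Salinomycin controls.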
HCV inhibitor = qHTS Assay for Inhibitors of Hepatitis C Virus (HCV); Huh7.5.1 HCVcc-Cre infection, luciferase reporter, 44 h; Potency, µM (top dose mostly 41.8 µM), inactives show at the highest dose activity change, negative = inhibition, hits mostly inhibitors; 3.4% of 340,000 active; active means well fitted inhibition curve with a large enough effect; inconclusive means small, poorly fitted or top-dose-only effect, or another doubt; inactive means no such curve, though single readings can be large or run the other way; further: potency means the concentration at half of the fitted maximal effect
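After 44 h co-culture of compound, cells and HCVcc-Cre (~0.5 moi), substrate is added for 15 min at room temperature and luciferase measured over 15 sec. Cells were seeded at 1,000/well and pre-cultured 4 h.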
FMDV inh = High Throughput Screening for Foot and Mouth Disease Virus Antivirals; FMDV antiviral cell-based qHTS; 1.2% of 410,000 active; Potency, µM (titrated, usually from 57.9 µM), for the others: at the highest dose activity change, negative = inhibition, usual class: inhibitors; calls by dose curve; tested in HEK293T cells; further: read-out not given here; potency means the concentration at half of the fitted maximal effect; nearly all actives have a fitted effect of over 45% in size
Lassa entry inh = qHTS for Inhibitors of binding or entry into cells for Lassa Virus. Lassa virus pseudotype entry inhibition, cell reporter. Potency, µM (top dose mostly 37.9 µM), without a hit: at the top dose activity change, negative = inhibition, most hits filed as inhibitors. 1.2% of 300,000 active; calls by dose curve; tested in HEK293 cells; further: potency means the concentration at half of the fitted maximal effect; nearly all actives have a fitted effect of over 50% in size
MARV entry inh = qHTS for inhibitors of binding or entry into cells for Marburg Virus; Marburg virus pseudotyped entry inhibition, cell reporter; Potency, µM (doses to about 37.8 µM), without a hit: at the top dose activity change, negative = inhibition, hits mostly inhibitors; 1.8% of 300,000 active; calls by dose curve; tested in HEK293 cells; further: potency means the concentration at half of the fitted maximal effect
An asterisk follows results filed as active; ? = inconclusive; / = not tested or not shown; [ ] = dose if it differs, or a comment. On the % scale 0 is the no-effect control and ±100 the full control effect.

SMILES | HCMV inh | HCV inhibitor | FMDV inh | Lassa entry inh | MARV entry inh
COc1ccc(CCCNC(=O)C2Cc3c(-c4ccc(NC(C)=O)cc4)ccnc3O2)cc1 (stereo not drawn) | 18 | / | -21% | / | /
COc1ccc(-n2cc(C(=O)c3ccccc3O)cn2)cc1 | 61 | -23% | -51% | 4µM* | ?
O=S(=O)(c1ccc(Oc2ccc(Br)cc2F)nc1)N1CCCCC1 | -1 | 25µM* | ? | -11% | ?
O=S(=O)(NC(=NCc1ccccc1)c1ccc(F)cc1)c1ccc(Cl)cc1 | ? | 1% | 56% | / | /
Cc1cc(OCC(=O)NC2CC(C)(C)NC(C)(C)C2)c2c(C)cc(=O)oc2c1 | -7 | -17% | 5% | -2%[46.1 µM] | -27%[46.1 µM]
COc1ccc(NC(=O)c2cc(S(=O)(=O)NCCC3=CCCCC3)ccc2F)cc1 | -80* | / | -8% | ? | /
CCCCCCSc1nsc(NC(=O)CC(C)C)n1 | 34 | -16% | 4% | -57%[46.1 µM] | ?
CCOC(=O)c1c(/N=C/N(C)C)sc(/C=N/Nc2ccccc2)c1-c1ccccc1Cl | -17 | 6.3µM* | -5% | ? | ?
CC(C)OCCCN1C(=O)c2[nH]nc(-c3ccccc3O)c2C1c1ccc(OCc2ccccc2)cc1 (stereo not drawn) | -98* | / | -5% | ? | ?
COc1cccc(Nc2ncc3nc(-c4ccc(F)cc4)c(=O)n(C[C@H]4CCCO4)c3n2)c1 | / | / | -4% | / | /
COc1ccc(CNCCC(c2ccc3c(c2)OCO3)c2ccccc2OC)cc1 (stereo not drawn) | -106* | / | -31% | ? | ?
O=c1cnc2cnc(Oc3ccccc3)nc2n1Cc1ccc(F)cc1 | / | / | -16% | / | /
O=c1[nH]c2ccccc2cc1CN(c1ccccc1)S(=O)(=O)c1ccccc1 | -64* | 3% | 0% | 17% | ?
CC(=O)Nc1ccc(C(=O)NCCc2ccccc2)cc1 | 100 | 26% | 26% | ? | 9%
CCOc1ccccc1NC(=O)C1CCCN(c2c(CC)c(C)nc3ncnn23)C1 (stereo not drawn) | ? | 13µM* | ? | ? | ?
COCC1=NC2C(=O)N(C)C(=O)N(CC(C)C)C2=N1 (stereo not drawn) | / | / | / | / | 13%
Cc1nc(SCC(=O)Nc2nccs2)c(C#N)c(C)c1C | -69* | 0% | -25% | / | /
COc1ccc(CCCC(=O)NCc2ccccc2)cc1C | -16 | ? | -23% | 8.2µM* | -26%
CC1(C)CC(NC(=O)COc2ccccc2Cl)CC(C)(C)N1 | ? | 26% | -7% | / | /
O=C(CN(C(=O)c1csnn1)c1ccc2c(c1)OCCO2)NCc1ccccc1 | 26 | 11% | 41% | ? | 12%[46.1 µM]
CC(=O)c1cccc(-c2cnc3ccc(-c4cccc(Oc5ccccc5)c4)nn23)c1 | -8 | / | / | / | /
COc1ccccc1C(=O)Nc1ccc(-c2nc3ccccc3s2)c(C)c1 | -18 | / | 15% | ? | /
Cc1ccc(CNC(=O)C2CC3Cn4c(nc5ccccc54)C3N2C)o1 (stereo not drawn) | 2 | 14% | -12% | / | /
CCCCc1c(-c2cccc(OC)c2)ncn1CCc1ccccc1OC | ? | / | 25µM* | / | /
CCOC(=O)C1(Cc2ccccc2)CCCN(CCCn2cccn2)C1 (stereo not drawn) | -30 | 6% | 5% | ? | 6%[46.1 µM]
SMILES | HCMV inh | HCV inhibitor | FMDV inh | Lassa entry inh | MARV entry inh
O=C(CN(Cc1ccco1)C(=O)CCC(=O)Nc1ccccn1)NCc1ccccc1 | -27 | 0% | -4% | / | -17%[46.1 µM]
O=C1OC(c2ccccc2)=N/C1=C\C=C\c1ccccc1[N+](=O)[O-] | -6 | -7% | -14% | 12% | 22%
COc1ccc(-n2c(=O)cnc3cnc(Oc4ccccc4)nc32)cc1 | / | / | -10% | / | /
COc1cc(C(C)=O)ccc1OCC(=O)Nc1ccc(S(=O)(=O)N2CCCCC2)cc1 | 13 | / | -13% | / | /
N#Cc1cnc(SCCc2ccccc2)nc1N | 40 | 2.2µM* | 3% | -39% | -9%
COc1ccc(NC(=O)c2cc(S(=O)(=O)N3CCCCC3)ccc2OC)cc1 | -73* | -12% | 15% | / | /
CCN(Cc1ccncc1)Cc1ccc2c(c1)CN(C(=O)c1cccc(-n3nc(C)cc3C)c1)CCO2 | / | / | -1% | / | /
